CYP2C9 act = CYP2C9 (human) activation | recombinant CYP2C9, luciferin-H conversion, luminescence; hits give high values; factor 1 = untreated enzyme, 0 = blocked | hit rate 1.4% among 96,000 | activation factor at 5 µM | AID 1024;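 active means activation factor of 2 or more for CYP2C9 at a 5 µM dose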;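 further: 0 = sulfaphenazole-blocked wells and 1 = vehicle-only wells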
Pyk2 oligo antag = Pyk2 (human) oligomerization antagonism | Q293 cells, Pyk2 FERM NanoBiT luminescence; hits give low values | z-score (the deposit names both 25 µM and 10 µM) | AID 1347419 | hit rate 0.83% among 99,000 | Q14289;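 active means Z-score of -3 or lower, scaled per plate to the spread of control and sample wells; inactive means z-score above -3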;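 further: negative z-score means lost luminescence so less FERM oligomerization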
CYP2C9 inh = blocks human cytochrome P450 2C9; CYP2C9 Supersomes, luciferin-H conversion, luminescence; inhibition, % at 5 µM; hit rate 20% among 96,000; AID 777;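 active means blocking of liver enzyme CYP2C9 beyond about 50% at 5 µM, limit read from the data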
CYP2C19 inh = blocks human cytochrome P450 2C19. AID 778. hit rate 21% among 96,000. inhibition, % at 5 µM. CYP2C19 Supersomes, luciferin-H EGE luminescence, 30 min. P33261;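 active means CYP2C19 inhibition above a set limit at 5 µM in the primary screen, cut at about 50% in these data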;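 further: plate controls were negative control wells for no effect and 2.5 mM tranylcypromine positive control for full effect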
CYP2C19 activ = cytochrome P450 2C19 (human) activation | 96,000 tested, under 10 active | activation factor at 5 µM | AID 1025 | recombinant CYP2C19, luciferin-H EGE luminescence; hits give high values; 0 = fully inhibited enzyme, 1 = untreated enzyme;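 active means activation factor of at least 2 at 5 µM in the primary screen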;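 further: 0 = wells with 2.5 mM tranylcypromine and 1 = vehicle-only wells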
The depositor's hits bear a star; · = not tested or not shown. This is a sample that favours compounds with a hit; in the whole collection about 28% have one here.

SMILES	CYP2C9 act	Pyk2 oligo antag	CYP2C9 inh	CYP2C19 inh	CYP2C19 activ
CCOC(=O)C1=C(C)NC(C)=C(C(=O)OCC)C1C(=O)OCC(=O)N1CCc2ccccc2C1	0.2	0.11	79*	56*	0.4
Cc1ccc(C)c(N(CC(=O)NCc2ccc3c(c2)OCO3)C(=O)CCC(=O)Nc2ccccn2)c1	0.5	-2.8	50*	63*	0.4
COC(=O)C1C(=O)NC(SC)=C(C#N)C1c1ccccc1F (stereo not drawn)	·	-0.7	·	·	·
Cc1nc2c(C(=O)NCc3ccccc3Cl)c[nH]n2c(=O)c1Cl	0.1	1.3	92*	30	0.7
COC(=O)NNC(=O)c1ccccc1C	1	0.69	-5	-13	1.1
COc1cc(Cl)c(S(=O)(=O)N2CC(C)OC(C)C2)cc1Cl (stereo not drawn)	1.7	-0.57	-71	84*	0.2
O=C(COc1ccccc1)Nc1ccccc1N1CCN(c2ccccc2)CC1	0.4	-2.1	56*	21	0.8
Cc1nn(C)c(C)c1S(=O)(=O)N1CCCC(C(=O)N2CCN(c3ccccc3)CC2)C1 (stereo not drawn)	0.6	·	40	58*	0.4
COc1ccc(C(=O)NCCSCc2ccccc2C)cc1	0.5	0.72	52*	55*	0.4
COc1ccc(-c2cc(C(=O)O)c(C)o2)cc1OC	1	0.9	1	24	0.8
COc1ccc(OCC(=O)Nc2ccccc2O)cc1	0.1	2	95*	99*	0
COc1cccc(CNC(=O)Cn2cc3c(n2)CCCC3)c1	1.2	·	-22	70*	0.3
COc1ccc(N2CCN(C(=O)COc3ccc4ccccc4c3)CC2)cc1	1	0.74	-2	-3	1
CCN(Cc1ccccc1)C(c1cc2cc(C)cc(C)c2[nH]c1=O)c1nnnn1CCOC (stereo not drawn)	0.9	-0.29	7	5	0.9
O=C(COC(=O)c1cccs1)c1ccc2c(c1)OCCO2	0.1	-0.32	87*	83*	0.2
CCCOC(=O)C(C)n1cnc2sc(C)c(C)c2c1=O (stereo not drawn)	0.4	0.73	56*	70*	0.3
COc1ccc(N2CCC(CNC(=O)Nc3cccc(OC)c3)C2)cc1 (stereo not drawn)	0.2	0.67	76*	40	0.6
COc1ccccc1N1CCN(C(=O)C2CCN(S(=O)(=O)c3ccc(F)cc3)CC2)CC1	0.9	0.51	5	0	1
O=C(COC(=O)C1=COCCO1)NCCCc1ccccc1	0.8	1.1	17	40	0.6
COc1ccc(OCCSc2nc(N)cc(N)n2)cc1	1	0.5	-3	19	0.8
COc1ccc(N2CCN(c3oc(COc4ccccc4)nc3C#N)CC2)cc1	·	0.1	·	·	·
COC(=O)c1sc(NC(=O)COc2ccccc2)nc1C	0.1	-1.1	94*	71*	0.3
CCC(=NCCN1CCNCC1)C1=C(O)CC(C)(C)CC1=O	1.2	0.81	-22	-18	1.2
CC1CCc2nc(N)c(C#N)c(-c3cccn3C)c2C1 (stereo not drawn)	0.9	-0.32	7	0	1
Cc1ccc(S(=O)(=O)N(C)CC(=O)NC2CC(C)(C)NC(C)(C)C2)cc1	1.2	1.4	-18	-17	1.2
SMILES	CYP2C9 act	Pyk2 oligo antag	CYP2C9 inh	CYP2C19 inh	CYP2C19 activ
Cc1n[nH]c(C)c1S(=O)(=O)Nc1ccc2c(c1)OCCO2	·	-0.38	·	·	·
C=CCn1c(SCC(=O)Nc2ncc(Cc3cc(C(F)(F)F)ccc3Cl)s2)nnc1-c1ccncc1	0.8	-0.86	21	38	0.6
COc1cccc(/C=N\n2c(C)nnc2C)c1OC	1.1	-1.3	-8	-18	1.2
CCOC(=O)N1CCN(c2cc(N3CCN(CC)CC3)c(F)cc2[N+](=O)[O-])CC1C (stereo not drawn)	0.7	0.19	34	23	0.8
Cc1cc(C(F)F)n2ncc(C(=O)NCCc3ccccc3Cl)c2n1	0.9	0.32	10	74*	0.3
CC1(C)Cc2c(c(-c3ccccc3)nc3[nH][nH]c(=O)c23)CO1	1	-0.4	3	57*	0.4
Cn1nc(-c2ccc(N3CCOCC3)c(NS(=O)(=O)c3ccc(Cl)cc3)c2)c2ccccc2c1=O	0.2	-0.09	84*	86*	0.1
CCOC(=O)N1CCC(NC(=O)CC(NS(=O)(=O)c2ccc(Cl)cc2)c2ccco2)CC1 (stereo not drawn)	0.5	-0.04	54*	60*	0.4
COc1ccc(S(=O)(=O)NCC2CCC(C(=O)NCc3ccco3)CC2)cc1 (stereo not drawn)	0.9	2.1	11	-4	1
Cc1ccc2[nH]c(=O)c(C(c3nnnn3CCc3ccccc3)N3CCOCC3)cc2c1 (stereo not drawn)	1	0.19	-1	-2	1
COc1ccc(C(=O)N2CCN(S(=O)(=O)N3CCOCC3)CC2)cc1OC	1.1	-0.44	-14	-10	1.1
O=C(CSc1nnc(-c2ccc(S(=O)(=O)N3CCCC3)cc2)o1)NCc1ccco1	0.2	-0.12	77*	63*	0.4
O=C(N/N=C\c1ccc(CN(Cc2ccc(Cl)cc2)S(=O)(=O)c2ccccc2)o1)C(=O)Nc1ccc(F)cc1	0.2	-0.55	76*	82*	0.2
Cc1c(C(=O)OCC(=O)N2CC(=O)Nc3ccccc32)oc2ccc(Br)cc12	1.3	2	-29	-26	1.3
COC(=O)c1ccccc1NC(=O)CN(c1ccc(OC)cc1)S(C)(=O)=O	·	-1.2	·	·	·
COc1ccccc1NC(=O)N1CCC(C(=O)c2ccc(F)cc2)CC1	3.4*	0.88	-237	32	0.7
CCN(CC)CCCNC(=O)C1c2ccccc2C(=O)N(C)C1c1ccc(OC)cc1 (stereo not drawn)	1	-0.31	-2	-8	1.1
O=C(CCCc1ccccc1)NCc1cccnc1	0.6	0.74	38	91*	0.1
CCCCC(=O)NC(Nc1nc(C2CC2)cs1)(C(=O)OCC)C(F)(F)F (stereo not drawn)	0.7	-0.14	27	63*	0.4
CC(C(=O)NC(=O)NC1CCCCC1)N1CCN(C(c2ccccc2)c2ccccc2)CC1 (stereo not drawn)	0.2	0	84*	26	0.7
CCOC(=O)N1CCN(C(=O)Nc2ccccc2Cl)CC1	1	0.9	-5	16	0.8
OC(COc1cccc2ccccc12)CN1CCCC1 (stereo not drawn)	1	-0.98	4	19	0.8
C/C(=N\NC(=O)COc1ccc([N+](=O)[O-])cc1)C(C)(C)C	0.9	1.6	8	23	0.8
O=C(COc1ccc(Cl)cc1Cl)NC(=O)N1CCCCC1	1	1.2	4	28	0.7
CCOC(=O)c1ccc(N2C(=O)C=CC2=O)cc1	1.6	0.06	-56	-13	1.1
CC1=CC(C)(C)N2C(=O)C3(C(C#N)=C(N)OC4=C3C(=O)CC(C)(C)C4)c3cccc1c32 (stereo not drawn)	0.9	·	6	5	0.9
CC(C)Oc1cccc(-c2cc(C(=O)N3CCN(c4ncccn4)CC3)c3ccccc3n2)c1	0.2	-2	84*	29	0.7
O=C(NCCc1ccccc1)C1CCCN1S(=O)(=O)c1ccc(F)cc1 (stereo not drawn)	·	-0.05	·	·	·
